High-throughput results (PubChem)
HepG2 tox-1 – qHTS for Inhibitors of TGF-b: Cytotox Counterscreen. HepG2 CAGA-GFP viability, ATP luminescence, 18 h. Potency, µM (top dose mostly 46.1 µM), inactives show at the top dose activity change, negative = cytotoxicity, usual class: cytotoxic. actives 0.76% (n = 410,000)
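CellTiter-Glo luminescence gave cytotoxicity after 18 hours at 37 degrees C. The cells were HepG2 CAGA-GFP in 1% FBS DMEM, stimulated with 500 pg/mL TGF-beta after compound addition. %Activity was normalised to no-cell wells (complete cell-killing) and DMSO (no toxicity), and curves were fitted and classified.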
TGFb SMAD3 inh – qHTS for Inhibitors of TGF-b | Potency, µM (highest dose often 46.1 µM), for inactives: at the highest dose activity, negative = inhibition, usual class: inhibitors | actives 1.2% (n = 410,000) | HepG2 CAGA-GFP TGF-b/SMAD3 reporter, GFP fluorescence, 18 h; TGF-beta stimulated, 500 pg/mL final; further: on the % scale 0 is the no-effect control and ±100 the full control effect; nearly all actives have a fitted effect of over 65% in size
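HEPG2 CAGA-GFP reporter cells (1000/well, DMEM with 1% FBS) received compounds, then recombinant TGF-beta at 500 pg/mL final for 18 hours at 37 degrees C. Per-cell GFP summed per well was normalised to unstimulated and stimulated DMSO controls before curve fitting.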
S2 tox – Viability Counterscreen for Primary qHTS for Inhibitors of ATXN expression; S2 cells (HEK-293 line with an ATXN2-luciferase reporter) viability, CellTiter-Fluor protease fluorescence, 24 h; Potency, µM (top dose mostly 56.7 µM), usual class: cytotoxic; actives 0.49% (n = 400,000); further: nearly all actives have a fitted effect of over 40% in size
ATXN2 expr inh – Primary qHTS for Inhibitors of ATXN expression; actives 0.72% (n = 360,000); Potency, µM (series often up to 57 µM), for inactives: at the top dose activity change, negative = inhibition, usual class: inhibitors; HEK-293 ATXN2-luciferase reporter, luminescence, 24 h; further: on the % scale 0 is the no-effect control and ±100 the full control effect; nearly all actives have a fitted effect of over 55% in size
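ATXN2-luciferase reporter cells (luciferase flanked by upstream and downstream ATXN2 gene portions) were treated 24 h at 37 °C with compounds at up to 57 uM. SteadyGlo luminescence gave expression; GF-AFC fluorescence gave viability.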
A549 viability – Nrf2 qHTS screen for inhibitors: counterscreen for cytotoxicity | Potency, µM (top dose mostly 46 µM), without a hit: at the highest dose activity change, negative = cytotoxicity, hits mostly inhibitors | AID 504648, 2011 | A549 ARE-Fluc cells, CellTiter-Fluor viability, 18-24 h | actives 0.16% (n = 390,000); further: on the % scale 0 is the no-effect control and ±100 the full control effect
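Cytotoxicity counterscreen: CellTiter-Fluor fluorescence was measured in A549 ARE_Fluc cells after 18-24 h of compound exposure in a concentration series. The subsequent BugLite luminescent read reports ARE-luciferase activity.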
Nrf2 block – Nrf2 qHTS screen for inhibitors; AID 504444, 2011; A549 ARE-Fluc reporter, luciferase luminescence, 18-24 h; Potency, µM (doses to about 46 µM), inactives show at the top dose activity change, negative = inhibition, most hits filed as inhibitors; actives 2.1% (n = 360,000); further: on the % scale 0 is the no-effect control and ±100 the full control effect; nearly all actives have a fitted effect of over 60% in size
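Quantitative HTS in A549 cells stably bearing an antioxidant response element-firefly luciferase construct. Inhibition of Nrf2-driven transcription was scored by luminescence after 18-24 h of compound exposure at 37 °C.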
TGFb CAGA inh – qHTS for Inhibitors of TGF-b: Confirmation of Cherry Picks; AID 720534, 2013; Potency, µM (doses to about 46.1 µM), for inactives: top-dose activity, negative = inhibition, most hits filed as inhibitors; shares compounds with TGFb SMAD3 inh; HepG2 CAGA-GFP TGF-b reporter, GFP fluorescence, 18 h; cells stimulated with TGF-beta, 500 pg/mL; actives 63% (n = 1,600); further: on the % scale 0 is the no-effect control and ±100 the full control effect; nearly all actives have a fitted effect of over 65% in size
HepG2 tox-2 – qHTS for Inhibitors of TGF-b: Cytotox Counterscreen for Cherry Picks; actives 27% (n = 1,600); Potency, µM (top dose mostly 46.1 µM), for the others: top-dose activity, negative = cytotoxicity, hits mostly inhibitors; AID 720535, 2013; shares compounds with TGFb SMAD3 inh; HepG2 CAGA-GFP viability, ATP luminescence, 18 h; cells stimulated with TGF-beta, 500 pg/mL; further: on the % scale 0 is the no-effect control and ±100 the full control effect; nearly all actives have a fitted effect of over 70% in size
TGFb CCL64 inh – qHTS for Inhibitors of TGF-b: CCL64 Cells Orthogonal Assay for Cherry Picks | shares compounds with TGFb SMAD3 inh | CCL64 CAGA-GFP reporter, TGF-b stimulated, GFP fluorescence, 18 h | Potency, µM (highest dose often 46.1 µM), for inactives: top-dose activity, negative = inhibition, actives largely listed as inhibitors | actives 41% (n = 1,600) | AID 720536, 2013; further: nearly all actives have a fitted effect of over 65% in size
TGFb COP inh – qHTS for Inhibitors of TGF-b: Hit Validation in HepG2 Cells using COP promoter; shares compounds with TGFb SMAD3 inh; HepG2 COP-GFP TGF-b reporter, GFP fluorescence, 18 h; cells stimulated by added recombinant TGF-beta; Potency, µM (titrated, usually from 46.1 µM), inactives show at the highest dose activity, negative = inhibition, hits mostly inhibitors; actives 3% (n = 1,600); AID 720537, 2013; further: nearly all actives have a fitted effect of over 70% in size
Starred values were filed as active, the others as inactive; i = inactive; u = inconclusive; x = not tested or not shown; ! = a repeat was not active. Shown are actives, neighbours in structure and some others; about 3.8% of the full set was active somewhere. The call rests on the fitted dose curve; in most records, active means well fitted curve in the direction sought with a large enough effect; inconclusive means small, poorly fitted or top-dose-only effect, or another doubt; inactive means no such curve, though single readings can be large; an effect the other way counts as inactive or inconclusive. Potency means the concentration at half of the fitted maximal effect.

SMILES | HepG2 tox-1 | TGFb SMAD3 inh | S2 tox | ATXN2 expr inh | A549 viability | Nrf2 block | TGFb CAGA inh | HepG2 tox-2 | TGFb CCL64 inh | TGFb COP inh
O=C1NC(NS(=O)(=O)c2ccccc2)(C(F)(F)F)C(=O)N1c1cccc(Cl)c1 (stereo not given) | -22% | 1% | i | -3% | 1% | 5% | x | x | x | x
CC(C)(C)OC(=O)NCCc1nnc(SCc2cccc(Cl)c2)o1 | -60% | 7.9µM* | i | -20% | 1% | 8% | -5% | -10% | 10% | -11%
Cc1cccc(NC(=O)CSc2nc3n[nH]c(C)c3c(=N)n2-c2cccc(Cl)c2)c1 | -33% | u | x | x | -4% | x | x | x | x | x
Nc1c2ccccc2nc2ccccc12 | 12% | 7.9µM* | x | 5µM* | u | 21µM* | 9.2µM* | 12µM* | 13µM* | 5%
CCOc1ccc(C2=Nn3c(nnc3-c3ccccc3OC)SC2)cc1 | -23% | 10µM* | i | -19% | u | -10% | 0.23µM* | -8% | 0.46µM* | -6%
Cc1nc(NCc2c(F)cccc2F)sc1-c1ccn(CCN2CCOCC2)n1 | x | x | i | x | x | x | x | x | x | x
NC(=S)N=Nc1c(O)n(CCCl)c2ccc(Br)cc12 | -18% | u | u | u | -3% | -16% | -12% | u | u | 2%
Cc1cc(C)c2oc(-c3cccc(NC(=O)c4cc5ccccc5o4)c3)nc2c1 | -23% | -21% | i | 12% | -2% | 4% | x | x | x | x
FC(F)(F)c1nc2ccccc2n2c(-c3ccc(Cl)cc3)nnc12 | -32% | 4.5µM* | i | -24% | 5.8µM* | x | 5.2µM* | u | 12% | 66%
O=C(c1cc(-c2ccccc2)n[nH]1)N1CCc2c([nH]c3ccccc23)C1c1ccccn1 (stereo not given) | -26% | 20µM* | u | u | -9% | u | 15µM* | u | u | 20%
